# From the supplement of paper PMC8975748
# Counter-ions that a name gives are not always drawn.
# System: Saccharomyces cerevisiae BY4741 SeMeCo community
# Experiment: z-score of subpopulation abundance vs DMSO median, subpopulation auxotrophic for M; higher = larger share of this subpopulation than in DMSO controls
# Conditions: 10 µM; 24 h; SM minimal medium; subpopulation (auxotrophy): M
# Protocol: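 Fluorescent four-plasmid SeMeCo (self-establishing metabolically cooperating S. cerevisiae BY4741 community; plasmids pH-mRuby2, pL-mWasabi, pU-eCFP, pM-TagRFP657) was grown 24 h in minimal SM medium with each Selleck FDA-approved drug at 10 µM in 384-well plates. Cells were fixed and imaged by high-content confocal microscopy. For each auxotrophic subpopulation (and the prototroph), a z-score gives the deviation from the DMSO vehicle-control population median.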
row,SMILES,z-score of subpopulation abundance
1,CC[C@H]1[C@@H]2C[C@H]3[C@@H]4N(C)c5ccccc5[C@]45C[C@@H]([C@@H]2[C@H]5O)N3[C@@H]1O [Ajmaline],0.82
2,CC(C)=CCOc1c2occc2cc2ccc(=O)oc12 [Imperatorin],1.13
3,CN(C)[C@@H]1C(=O)C(C(N)=O)=C(O)[C@@]2(O)C(=O)C3=C(O)c4c(O)cccc4[C@@](C)(O)[C@H]3[C@H](O)[C@@H]12 [Oxytetracycline (Terramycin)],-0.79
4,Cc1cc(O)ccc1Cl [Chlorocresol],1.26
5,CC[N+](C)(CC)CCOC(=O)C(O)(c1ccccc1)c1ccccc1 [Methylbenactyzine Bromide],0.22
6,COc1ccc(C(CN(C)C)C2(O)CCCCC2)cc1 (stereo not given) [Venlafaxine],-0.73
7,O=[N+]([O-])C(Br)(CO)CO [Bronopol],0.51
8,CCOC(=O)Nc1ccc(NCc2ccc(F)cc2)cc1N [Retigabine],0.51
9,COc1cc2c(cc1OC)C1CC(=O)C(CC(C)C)CN1CC2 (stereo not given) [Tetrabenazine (Xenazine)],0.98
10,COc1ccc(C(CN(C)C)C2(O)CCCCC2)cc1 (stereo not given) [Venlafaxine HCl],0.68
11,O=c1cccc2n1C[C@@H]1CNC[C@H]2C1 [Cytisine],-0.43
12,CC[C@H]1CN2CC[C@]3(C(=O)Nc4ccccc43)[C@@H]2C[C@@H]1/C(=C\OC)C(=O)OC [Rhynchophylline],-0.68
13,O=c1[nH]c2ccccc2n1CCCN1CCC(n2c(=O)[nH]c3cc(Cl)ccc32)CC1 [Domperidone],0.22
14,CN(C)C(=O)Oc1ccc[n+](C)c1 [Pyridostigmine Bromide],0.47
15,CCN(CC)CCOC(=O)C(O)(c1ccccc1)c1ccccc1 [Benactyzine hydrochloride],-1.19
16,C=CN1CCCC1=O.II [Povidone iodine],-0.79
17,C#C[C@]1(O)C=C[C@H]2[C@@H]3CCC4=CC(=O)CC[C@@H]4[C@H]3CC[C@@]21CC [Gestodene],0.43
18,CN[C@@H]1[C@@H](O)[C@@H](O[C@@H]2[C@@H](O)[C@H](O[C@H]3O[C@H]([C@@H](C)O)[C@@H](O)[C@H](O)[C@H]3N)[C@@H](N)C[C@H]2N)OC[C@]1(C)O [Geneticin (G418 Sulfate)],-0.27
19,N#Cc1nn(-c2c(Cl)cc(C(F)(F)F)cc2Cl)c(N)c1[S+]([O-])C(F)(F)F (stereo not given) [Fipronil],-1.13
20,CCC1=C[C@H]2CN3CCc4c([nH]c5ccccc45)[C@](C(=O)OC)(C2)[C@H]13 [Catharanthine],-0.42

row,SMILES,z-score of subpopulation abundance
1,CN1C(=O)COc2c(C(=O)NC3CN4CCC3CC4)cc(Cl)cc21 (stereo not given) [Azasetron HCl],1.59
2,Nc1ccncc1 [4-Aminopyridine],0.04
3,C=CC[C@]1(O)CC[C@H]2[C@@H]3CCC4=CC(=O)CCC4=C3C=C[C@@]21C [Altrenogest],0.62
4,CN1[C@@H]2C[C@@H](OC(=O)[C@H](CO)c3ccccc3)C[C@H]1[C@@H]1O[C@@H]12 [Scopolamine HBr],-0.04
5,Nc1nc(N)nc(NC2CC2)n1 [Cyromazine],0.95
6,CC[C@@H](C(N)=O)N1CCCC1=O [Levetiracetam],0.08
7,CC[C@@]1(O)C(=O)OCc2c1cc1n(c2=O)Cc2cc3ccccc3nc2-1 [Camptothecin],1.3
8,N[C@@H]1C[C@H]1c1ccccc1 [Tranylcypromine (2-PCPA) HCl],-0.13
9,C=C[C@H]1CN2CC[C@H]1C[C@H]2[C@H](O)c1ccnc2ccccc12 [Cinchonidine],0.23
10,C[C@@H]1O[C@@H](O[C@H]2C[C@@H](O)[C@]3(CO)[C@H]4[C@H](O)C[C@]5(C)[C@@H](C6=CC(=O)OC6)CC[C@]5(O)[C@@H]4CC[C@]3(O)C2)[C@H](O)[C@H](O)[C@H]1O [Ouabain],-0.73
11,CCN1CC2(OC(=O)c3ccccc3NC(C)=O)CCC(OC)C34C1C(CC23)C1(O)CC(OC)C2CC4C1(O)C2OC (stereo not given) [Lappaconitine],0.06
12,C[N+](C)(C)CCCCCCCCCC[N+](C)(C)C [Decamethonium Bromide],-0.44
13,Oc1cccc2cccnc12 [8-Hydroxyquinoline],1.04
14,CNC1CC(N)C(O)C(OC2OC(CO)C(O)C3OC4(OC(C(N)CO)C(O)C(O)C4O)OC23)C1O (stereo not given) [Hygromycin B],-0.9
15,CC(=O)O[C@H]1C[C@@H]2CC[C@@H]3[C@H](CC[C@@]4(C)[C@H]3C[C@H]([N+]3(C)CCCCC3)[C@@H]4OC(C)=O)[C@@]2(C)C[C@@H]1[N+]1(C)CCCCC1 [Pancuronium dibromide],-1.46
16,CN1[C@@H]2C[C@@H](OC(=O)[C@H](CO)c3ccccc3)C[C@H]1[C@@H]1O[C@@H]12 [Scopolamine HBr trihydrate],-0.97
17,"NCC(O)c1ccc(O)cc1 (racemic) [(+,-)-Octopamine HCl]",0.19
18,CCN(C)C(=O)Oc1cccc([C@H](C)N(C)C)c1 [Rivastigmine],1.32
19,C=C(C)[C@H]1Cc2c(ccc3c2O[C@@H]2COc4cc(OC)c(OC)cc4[C@@H]2C3=O)O1 [Rotenone (Barbasco)],0.37
20,CN[C@@H]1[C@@H](O)[C@@H](O[C@@H]2[C@@H](O)[C@H](O[C@H]3O[C@H](CN)CC[C@H]3N)[C@@H](N)C[C@H]2N)OC[C@]1(C)O.CN[C@@H]1[C@@H](O)[C@@H](O[C@@H]2[C@@H](O)[C@H](O[C@H]3O[C@H]([C@@H](C)N)CC[C@H]3N)[C@@H](N)C[C@H]2N)OC[C@]1(C)O.CN[C@@H]1[C@@H](O)[C@@H](O[C@@H]2[C@@H](O)[C@H](O[C@H]3O[C@H]([C@@H](C)NC)CC[C@H]3N)[C@@H](N)C[C@H]2N)OC[C@]1(C)O [Gentamicin Sulfate],-0.59
